Drawing on PubChem BioAssay (NCATS), this text covers max response, outcome and Potency for 19 compounds.

Molecules are shown by their SMILES. Several values for one entry are separate records, joined by “and”; a condition that tells them apart may be missing. Identical values can stand only once. Inconclusive results are not listed. Values without a mark were called inactive. Activity calls are given as the source filed them. Calls come from the whole dose curve; as a rule, active = well fitted inhibition curve with a large enough effect; inconclusive = small, poorly fitted or top-dose-only effect; inactive = flat fitted curve, though single readings scatter.

The subject of assay [1] is NIH3T3. Briefly: Cytotoxic Profiling of Annotated Libraries Using Quantitative High-Throughput Screening (AID 1296008). The following applies: Five cell lines viability, CellTiter-Glo ATP luminescence, 48-72 h; max response: stronger effect = lower value. Put shortly: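 Compounds were pin-transferred onto cells and incubated 48 or 72 hr at 37 degree Celsius, 95% humidity. CellTiter-Glo was added, plates sat 10 min at room temperature, then ATP-coupled luminescence was imaged as the viability read-out.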
A general note: In ATP-based viability assays light output follows the ATP content of the culture.

A further assay relates to HACAT. The assay is described as follows: qHTS assay to identify novel small-molecules to repurpose for Merkel cell carcinoma treatment (AID 1296009). The following applies: MCC and control cell lines, CellTiter-Glo viability, 72 h; at 44.8 µM (top of the series) unless noted. In outline: (§1)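 qHTS format: cells treated with library compounds in DMSO across 8 (NPC) or 11 (MIPE) concentrations. Readout after 72 hr at 37 degree celsius was CellTiter-Glo luminescence.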
On the technique in general: Quantitative high-throughput screening tests each substance at several concentrations.

For the next assay, the system named is MCC-13. The description is as above. The following applies: MCC and control cell lines, CellTiter-Glo viability, 72 h; series mostly up to 46 µM. Put shortly:
as §1

Another assay deals with MCC-26. The assay is described as above. Particulars: MCC and control cell lines, CellTiter-Glo viability, 72 h; series mostly up to 46 µM. In outline:
as §1

A further assay concerns MKL-1. The assay is described as above. Particulars: MCC and control cell lines, CellTiter-Glo viability, 72 h; series mostly up to 46 µM. Put shortly:
as §1

The test system of a further assay is MKL-2. Described as above. Particulars: MCC and control cell lines, CellTiter-Glo viability, 72 h; series mostly up to 46 µM. In outline:
as §1

For another assay, the system named is UISO. The assay is described as above. Particulars: MCC and control cell lines, CellTiter-Glo viability, 72 h; series mostly up to 46 µM. In outline:
as §1

The next assay concerns WaGa. The description is as above. The following applies: MCC and control cell lines, CellTiter-Glo viability, 72 h; series mostly up to 46 µM. Put shortly:
as §1

The test system of assay [2] is NIH3T3. The description is as above. Particulars: MCC and control cell lines, CellTiter-Glo viability, 72 h; at 44.8 µM (top of the series) unless noted. Put shortly:
as §1

For the next assay, the system named is HEK293T. The assay is described as above. Particulars: MCC and control cell lines, CellTiter-Glo viability, 72 h; at 44.8 µM (top of the series). Put shortly:
as §1
% is set by controls: 0 for no effect and ±100 for the full control effect; potency is the fitted concentration of half-maximal effect.
Note: nearly all actives have a fitted effect of over 60% in size.

In the case of `NC(=O)c1cccc(-c2cc(Nc3ccc(OC(F)(F)F)cc3)ncn2)c1`, in the assay on NIH3T3 [1], the max response is 0.478% and -10.9%. Further, in the assay with HACAT, the compound was called inactive. The Potency result in the assay on MCC-13, with MCC-26 and in the assay with MKL-1 was “inactive” in each case.

As for `Cc1cccc(Nc2nc(-c3ccncc3)cs2)c1`, the Potency was 11.8 µM (active) and 7.31 µM (active) in the assay with NIH3T3 [1]; 0.935 µM (active) with UISO. Besides, in the assay with HACAT, the call was inactive. Further, the Potency result in the assay with MCC-13, in the assay with MCC-26, in the assay on MKL-1, in the assay with MKL-2 and in the assay with WaGa was “inactive” throughout.

As to `CNC(=O)c1ccc2cc(C3(O)CCn4cncc43)ccc2c1` (stereo not given), the max response in the assay on NIH3T3 [1] was 3.68% and 1.07%. In addition, the compound was called inactive with HACAT. The Potency entry in the assay on MCC-13, in the assay with MCC-26, in the assay on MKL-1, with MKL-2, with UISO and in the assay on WaGa was “inactive” each time.

Consider `NC(=O)NN=Cc1ccc([N+](=O)[O-])o1`, for which the result in the assay on NIH3T3 [1], in the assay on HACAT and in the assay on NIH3T3 [2] was inactive. The Potency result in the assay with MCC-13, in the assay on MCC-26, with MKL-1, in the assay on MKL-2 and with UISO was “inactive” each time.

Regarding `NC(=O)c1ccc2nc(-c3ccc(Oc4ccc(Cl)cc4)cc3)[nH]c2c1`, the max response with NIH3T3 [1] was -2.72% and -4.33%. Moreover, in the assay on HACAT, the outcome was inactive. In addition, the Potency entry in the assay on MCC-13, with MCC-26 and in the assay with MKL-1 was “inactive” in each case.

Take `CCCCCCCCCCCC1=C(O)C(=O)C=C(O)C1=O`: in the assay with NIH3T3 [1], the max response is -3.68%. In addition, the compound was called inactive with HACAT and with HEK293T. In addition, the Potency entry in the assay with MCC-13 and with UISO was “inactive” each time. The Potency in the assay on MKL-1 and with WaGa was 2.96 µM (active) throughout.

`O=C(O)c1cc(O)c2c(c1)C(=O)c1cccc(O)c1C2=O`: the max response in the assay with NIH3T3 [1] was 0.522%. Moreover, in the assay on HACAT, the outcome was “inactive [at 92 µM]”. Moreover, the Potency entry in the assay on MCC-13, in the assay with MCC-26, in the assay with MKL-1, in the assay on MKL-2 and with WaGa was “inactive” in each case.

As to `O=C1Nc2ccc(Cl)cc2C(C#CC2CC2)(C(F)(F)F)O1` (stereo not given), the max response in the assay on NIH3T3 [1] was -6.53%. Also, in the assay on HACAT, the compound was called inactive. The Potency entry in the assay with MCC-13, with MCC-26, in the assay on MKL-1, with MKL-2, with UISO and in the assay with WaGa was “inactive” in each case.

In the case of `COc1cc(NC(=O)c2ccc(-c3ccc(Cl)cc3)o2)cc(OC)c1`, the max response in the assay with NIH3T3 [1] was 1.05%. Also, in the assay on HACAT, the compound was called inactive. The Potency entry in the assay with MCC-13, in the assay with MCC-26, in the assay on MKL-1, in the assay on MKL-2, in the assay with UISO and in the assay on WaGa was “inactive” each time.

For the compound `N#Cc1ccc(NC(=O)Nc2ccccc2Br)c2n[nH]nc12`, the max response in the assay with NIH3T3 [1] was 3.86%. Also, the compound was called inactive with HACAT. Further, the Potency entry with MCC-13, with MCC-26, in the assay on MKL-1, with MKL-2, in the assay with UISO and with WaGa was “inactive” in each case.

In the case of `Nc1ncnc2c1ncn2[C@@H]1O[C@@H](CO)[C@H](O)[C@H]1O`, the max response with NIH3T3 [1] is -24.9%. Also, the compound was called inactive in the assay with HACAT and in the assay with HEK293T. The Potency entry with MCC-13, in the assay on MKL-1, with MKL-2, in the assay on UISO and in the assay with WaGa was “inactive” in each case.

As to `O=C(Nc1c(Cl)cncc1Cl)c1ccc(OC(F)F)c(OCC2CC2)c1`, the max response with NIH3T3 [1] was -4.15%. Moreover, the outcome in the assay with HACAT was inactive. For the same compound, the Potency entry in the assay on MCC-13, in the assay on MCC-26, with MKL-1, in the assay on MKL-2, with UISO and in the assay on WaGa was “inactive” throughout.

On to `CC(=O)O[C@]1(C(C)=O)CC[C@H]2[C@@H]3C=C(Cl)C4=CC(=O)[C@@H]5C[C@@H]5[C@]4(C)[C@H]3CC[C@@]21C`, for which the max response in the assay with NIH3T3 [1] is -8.51% and -19.2%. In addition, the Potency entry in the assay on MCC-13 is “inactive”.

In the case of `COc1ccc2c3c1OC1C[C@@H](O)C=C[C@@]31CCN(C)C2` (stereo not given in full), in the assay on NIH3T3 [1], the max response is 1.03%. In addition, the compound was called inactive in the assay on HACAT. In addition, the Potency result in the assay on MCC-13, with MKL-1, with MKL-2, in the assay with UISO and with WaGa was “inactive” each time.

Regarding `O=c1c(O)c(-c2ccc(O)cc2)oc2cc(O)cc(O)c12`, in the assay with NIH3T3 [1], the max response was -2.9%. Also, the call in the assay on HEK293T was inactive. Also, the Potency result in the assay on MCC-13 and in the assay on MCC-26 was “inactive” throughout. The Potency in the assay with WaGa was 3.72 µM (active).

For `CS(=O)c1ccc(-c2nc(-c3ccc(F)cc3)c(-c3ccncc3)[nH]2)cc1` (stereo not given), in the assay with NIH3T3 [1], the max response was 3.16% and 3.83%. The result in the assay on HEK293T was inactive. Moreover, the Potency entry in the assay on MCC-13, in the assay on MCC-26, with MKL-1, in the assay on MKL-2 and with UISO was “inactive” each time.

`CC(=Cc1ccccc1)C=C1SC(=S)N(CC(=O)O)C1=O`: the result in the assay on NIH3T3 [1], in the assay with HACAT and in the assay with NIH3T3 [2] was inactive. Further, the Potency entry in the assay with MCC-13, with MKL-1, in the assay on MKL-2, in the assay on UISO and in the assay with WaGa was “inactive” in each case.

For `CO[C@H]1C[C@@H]2CC[C@@H](C)[C@@](O)(O2)C(=O)C(=O)N2CCCC[C@@H]2C(=O)O[C@H]([C@@H](C)C[C@@H]2CC[C@H](O)[C@H](OC)C2)CC(=O)[C@H](C)C=C(C)[C@@H](O)[C@@H](OC)C(=O)[C@H](C)C[C@H](C)C=CC=CC=C1C`, the outcome in the assay with NIH3T3 [1] and with NIH3T3 [2] was “inactive; activator” in each case. Also, in the assay on HACAT, the compound was called inactive. The Potency result in the assay on MCC-13, in the assay on MCC-26 and in the assay with UISO was “inactive” throughout.

In the case of `CCN(CC)C(=O)c1ccc(O)c(OC)c1`, the max response with NIH3T3 [1] is -4.21%. Further, the call in the assay on HACAT was inactive. For the same compound, the Potency result in the assay with MCC-13, with MKL-1, in the assay with MKL-2, in the assay on UISO and with WaGa was “inactive” throughout.
